# PubChem BioAssay (NCATS)
# Inconclusive results are not listed. Where a call stands in place of a potency, no number is given. The source made the active and inactive calls. Calls follow the shape of the dose curve; as a rule, active = well fitted inhibition curve with a large enough effect; inconclusive = small, poorly fitted or top-dose-only effect; inactive = flat fitted curve, though single readings scatter.
# Molecular target: Ubiquitin carboxyl-terminal hydrolase 1 (Homo sapiens) (UniProt O94782)
# Assay: Inhibitors of USP1/UAF1: Pilot qHTS (AID 504865); also: nearly all actives have a fitted effect of over 35% in size
# Conditions: purified USP1/UAF1, Ub-rhodamine cleavage fluorescence; series mostly up to 114 µM
# From the text: Deubiquitinating enzymes (DUBs) are a class of enzymes that can cleave isopeptide bond formed between the C-terminal carboxylate of ubiquitin and a lysine side-chain amino group on the target protein. Among them, ubiquitin specific proteases (USPs) constitute the largest DUB family. Human USPs are emerging as promising targets for pharmacological intervention because of their connection to a number of human diseases, including prostate, colon and breast cancer (1, 2), pediatric acute lymphoblastic leukemia (3), and familial cylindromatosis (4). The advantage of inhibiting USPs lies in the potential specificity of therapeutic intervention that can lead to better efficacy and reduce nonspecific side effects.
# In a collaboration between the University of Delaware and the NIH Chemical Genomics Center, a high-throughput screen assay was developed to screen for USP1/UAF1 inhibitors. This miniaturized assay has a fluorescent read-out and is used to screen the NIH Molecular Libraries Small Molecule Repository (MLSMR) in order to identify a small molecule that inhibits USP1.
# NIH Chemical Genomics Center [NCGC]
# NIH Molecular Libraries Probe Centers Network [MLPCN]
# Assay Submitter (PI): Zhihao Zhuang, University of Delaware
# 1. Priolo, C., et al. (2006) The isopeptidase USP2a protects human prostate cancer from apoptosis. Cancer Res 66, 8625-8632
# 2. Popov, N., et al. (2007) The ubiquitin-specific protease USP28 is required for MYC stability. Nat Cell Biol 9, 765-774
# 3. De Pitta, C., et al. (2005) A leukemia-enriched cDNA microarray platform identifies new transcripts with relevance to the biology of pediatric acute lymphoblastic leukemia. Haematologica 90, 890-898
# 4. Kovalenko, A., et al. (2003) The tumour suppressor CYLD negatively regulates NF-kappaB signalling by deubiquitination. Nature 424, 801-805
# 3 microliters of reagents (buffer in columns 3 and 4 as negative control and 1nM USP1/UAF1 complex in columns 1, 2, and 5-48) are dispensed into Greiner black solid bottom 1536-well assay plates. Compounds are then transferred via Kalypsys pin tool equipped with 1536-pin array (10nl slotted pins, V&P Scientific, San Diego, CA). Following an incubation step of 15 min at room temperature, 1ul of Ub-Rho substrate (150nM final concentration) is added to initiate the reaction. The plates are immediately centrifuged at 1000 rpm for 15 seconds, and subsequently transferred to a ViewLux high-throughput CCD imager (PerkinElmer) wherein kinetic measurements of fluorescence are acquired using 480 nm excitation/540 nm emission filter set (6 reads every 60 seconds, see Table 1). All reagents are diluted in an assay buffer consisting of 50mM HEPES (pH 7.8), 0.5mM EDTA, 0.1 mg/ml BSA, 1mM TCEP, and 0.01% Tween-20.
# Potency is read from the fitted curve at half-maximal effect.
# Chain of Ubiquitin carboxyl-terminal hydrolase 1 (Homo sapiens) (O94782 whole entry, looked up): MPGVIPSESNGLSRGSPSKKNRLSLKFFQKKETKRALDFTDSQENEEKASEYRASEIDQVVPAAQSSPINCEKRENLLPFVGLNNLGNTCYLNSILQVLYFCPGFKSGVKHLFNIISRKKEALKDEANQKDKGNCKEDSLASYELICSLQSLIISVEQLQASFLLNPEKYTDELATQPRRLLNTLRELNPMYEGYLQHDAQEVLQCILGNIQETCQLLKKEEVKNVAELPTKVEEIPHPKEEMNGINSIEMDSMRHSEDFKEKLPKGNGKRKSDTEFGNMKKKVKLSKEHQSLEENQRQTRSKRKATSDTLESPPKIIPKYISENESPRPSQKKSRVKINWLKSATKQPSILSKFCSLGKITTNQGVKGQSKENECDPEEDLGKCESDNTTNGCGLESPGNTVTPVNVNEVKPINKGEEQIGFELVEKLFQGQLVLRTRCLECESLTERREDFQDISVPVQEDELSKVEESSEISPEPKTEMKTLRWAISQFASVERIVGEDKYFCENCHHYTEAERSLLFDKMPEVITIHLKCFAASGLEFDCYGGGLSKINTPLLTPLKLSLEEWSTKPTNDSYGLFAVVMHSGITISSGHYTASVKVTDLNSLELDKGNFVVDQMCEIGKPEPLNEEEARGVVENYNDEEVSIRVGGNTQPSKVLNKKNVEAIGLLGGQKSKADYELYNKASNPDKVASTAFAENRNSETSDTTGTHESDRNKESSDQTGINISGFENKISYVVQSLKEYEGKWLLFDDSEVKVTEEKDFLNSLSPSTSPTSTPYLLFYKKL
row,Compound,Potency
1,Nc1nc(N)c2nc(CNc3ccc(C(=O)NC(CCC(=O)O)C(=O)O)cc3)cnc2n1 (stereo not given),inactive
2,CC(=O)O[C@H]1C[C@@H]2CC[C@@H]3[C@H](CC[C@@]4(C)[C@H]3C[C@H]([N+]3(C)CCCCC3)[C@@H]4OC(C)=O)[C@@]2(C)C[C@@H]1[N+]1(C)CCCCC1,inactive
3,CN1C(=O)COc2c(C(=O)N[C@@H]3CN4CCC3CC4)cc(Cl)cc21,inactive
4,CN1CC[C@@]2(c3cccc(O)c3)Cc3nc4ccccc4cc3C[C@H]2C1,inactive
5,CN1CC(CO)=C[C@H]2c3cccc4[nH]cc(c34)C[C@H]21,50.1 µM (active)
6,N[C@H](Cc1o[nH]c(=O)c1Cl)C(=O)O,inactive
7,O=C1CC[C@@]2(O)[C@H]3Cc4ccc(O)c5c4[C@@]2(CCN3CC2CC2)[C@@H]1O5,inactive
8,C=C(C)[C@H]1C2C(=O)O[C@H]1[C@H]1OC(=O)[C@@]34O[C@@H]3C[C@]2(O)[C@@]14C,inactive
9,c1ccc([C@H]2CNCc3ccccc32)cc1,inactive
10,CCN1C[C@]2(COC)[C@H](O)C[C@H](OC)[C@]34C1C([C@H](OC)[C@H]23)[C@]1(OC(C)=O)C2[C@@H](OC(=O)c3ccccc3)C(O)(C[C@H]24)[C@@H](OC)[C@@H]1O,inactive
11,O[C@@H](Cc1ccncc1)C(Cl)(Cl)Cl,inactive
12,NC(N)=NCCCCCCCCCCN=C(N)N,inactive
13,c1cncc([C@@H]2CCCCN2)c1,inactive
14,CN[C@@H](Cc1c[nH]c2ccccc12)C(=O)O,inactive
15,Fc1ccc(C(OCCN2CCN(C/C=C\c3ccccc3)CC2)c2ccc(F)cc2)cc1,inactive
16,O[C@@H]1[C@H](O)[C@H]2[C@@H](O)CCN2C[C@@H]1O,inactive
17,NC(N)=Nc1ccc2[nH]c3c(c2c1)C[C@]1(O)[C@@H]2Cc4ccc(O)c5c4[C@]1(CCN2CC1CC1)[C@@H]3O5,inactive
18,CN1[C@@H]2CC[C@H]1CC(OC(c1ccc(F)cc1)c1ccc(F)cc1)C2 (stereo not given in full),inactive
19,CC(C)(C)NC[C@@H](O)COc1cccc2[nH]c(C#N)cc12,inactive
20,C[C@@H](Cc1ccc(OCC(=O)O)cc1)NC[C@H](O)c1cccc(Cl)c1,inactive

row,Compound,Potency
1,CCCN1C[C@H](C)N([C@H](c2ccc(C(=O)N(CC)CC)cc2)c2cccc(OC)c2)C[C@H]1C,inactive
2,NCCCP(=O)(O)CC1CCCCC1,inactive
3,COc1ccc(CNC(=O)/C=C\c2ccc3[nH]cc(CCN(C)C)c3c2)cc1,inactive
4,CC(C)(O)[C@@H]1[C@H]2OC(=O)[C@@H]1[C@]1(O)C[C@H]3O[C@]34C(=O)O[C@H]2[C@@]14C (tested in a mixture with another compound),inactive
5,CN1CC[C@@H]2CN3CCc4cccc(c43)[C@H]2C1,inactive
6,C=CCN1C[C@H](C)N([C@@H](c2ccccc2)c2ccc(C(=O)N(CC)CC)cc2)C[C@H]1C,inactive
7,CNCCc1cnc[nH]1,inactive
8,C[C@@H](C(=O)OC1C[C@H]2CC[C@@H](C1)N2C)c1ccc(Br)cc1 (stereo not given in full),inactive
9,CCCN[C@@H]1CCc2c(OC)cccc2[C@@H]1C,inactive
10,COc1cc([C@@H]2c3cc4c(cc3[C@H](O)C3COC(=O)[C@@H]32)OCO4)cc(OC)c1OC (stereo not given in full),inactive
11,O=C(O)c1ccccc1-c1c2cc(Br)c(=O)cc-2oc2[c]([Hg])c(O)c(Br)cc12,inactive
12,CC(C)(C)c1o[nH]c(=O)c1C[C@H](N)C(=O)O,inactive
13,Oc1cc[c]([Hg][Cl])cc1,50.1 µM (active)
14,O=c1oc(Cl)c(Cl)c2ccccc12,12.6 µM (active)
15,CC[C@H](Oc1ccc(Cl)cc1)C(=O)OC1C[C@H]2CC[C@@H](C1)N2C (stereo not given in full),inactive
16,CN(C(=O)Cc1ccccc1)[C@H](CN1CCCC1)c1ccccc1,inactive
17,c1cncc(C2CCCCN2)c1 (stereo not given),inactive
18,C[C@@H](N)Cn1ccc2cc(F)c(Cl)cc21,inactive
19,CCCOc1ccc2[nH]cc(C3=CCNCC3)c2n1,inactive
20,CC1CCCC(=O)CCC/C=C/c2cc(O)cc(O)c2C(=O)O1 (stereo not given),inactive
